# D3 ag = qHTS of D3 Dopamine Receptor Agonist: qHTS. D(3) dopamine receptor (Homo sapiens), P35462. D3R DiscoveRx beta-arrestin cells, luminescence, 90 min. max activation, %. 410,000 compounds, 0.58% hits; in the data active means max activation above about 30%
#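 Agonist mode: compounds and dopamine controls were applied to plated cells for 90 min at 37 degrees C after an overnight attachment at 1500 cells/well. Luminescent read-out followed 30 - 60 minutes at room temperature with DiscoveRx detection reagent.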
# D1 PAM = Potentiators of Human D1 Dopamine Receptor: qHTS; 360,000 compounds, 0.036% hits; potentiation, % at 10 µM; D(1A) dopamine receptor (Homo sapiens), P21728; HEK293 TREx D1 cells, calcium flux, dopamine EC20 potentiation; in the data active means potentiation above about 30%
# Target sequence (P21728 whole entry, looked up): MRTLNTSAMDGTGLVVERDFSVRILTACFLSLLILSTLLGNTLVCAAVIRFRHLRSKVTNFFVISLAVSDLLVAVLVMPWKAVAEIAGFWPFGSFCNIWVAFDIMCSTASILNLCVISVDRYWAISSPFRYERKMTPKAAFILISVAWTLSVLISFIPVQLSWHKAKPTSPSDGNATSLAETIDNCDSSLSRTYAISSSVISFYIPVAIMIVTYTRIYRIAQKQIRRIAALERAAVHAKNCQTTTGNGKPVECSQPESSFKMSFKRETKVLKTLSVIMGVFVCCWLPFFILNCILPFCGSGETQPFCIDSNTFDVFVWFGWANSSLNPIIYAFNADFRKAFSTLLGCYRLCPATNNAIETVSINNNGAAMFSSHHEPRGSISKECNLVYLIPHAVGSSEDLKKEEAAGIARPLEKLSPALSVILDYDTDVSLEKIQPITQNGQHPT
# D1 antag = Antagonist of Human D 1 Dopamine Receptor: qHTS; D(1A) dopamine receptor (Homo sapiens), P21728; activity change, negative = inhibition, % at 10 µM; HEK293 TREx D1 cells, calcium flux, dopamine EC80; stronger effect = lower value; AID 504652, 2011; 360,000 compounds, 3.2% hits; in the data active means activity change below about -30%
#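 Kinetic fluorescence of a calcium dye serves as the read-out. D1-expressing Hek293 Trex cells, induced overnight at 30 C, are exposed to compound for 180 s before an EC80 dopamine addition, then read 180 s further.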
# D3 antag = qHTS of D3 Dopamine Receptor Antagonist: qHTS | 360,000 compounds, 2.5% hits | D3R cells, DiscoveRx beta-arrestin luminescence, antagonist mode; stronger effect = lower value | D(3) dopamine receptor (Homo sapiens), P35462 | max response, negative = inhibition, %; in the data active means max response below about -50%
#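 Cells plated overnight at 1500 cells/well, then exposed to library compounds with dopamine controls for 90 minutes at 37 degrees C. DiscoveRx reagent added for 30–60 minutes at room temperature; luminescence read, quantitative HTS format.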
# D1 agonist = Allosteric Agonists of the Human D1 Dopamine Receptor: qHTS; HEK293 T-REx D1 cells, calcium flux, agonist mode; activation, % at 2 µM; 360,000 compounds, 1% hits; AID 504660, 2011; in the data active means activation above about 30%
#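 Tetracycline-induced HEK293 TREx D1 cells, force-coupled to calcium signalling, were dye-loaded with a no-wash calcium kit. Compound was pin-added after a 10 s baseline. Fluorescence was read kinetically at 1 cycle/s for 180 s, with calcium rises flagged as agonism.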
# Numbers stand for hits; – = inactive; ? = inconclusive; · = not tested or not shown. Hits are enriched below; roughly 6% of the tested compounds scored in any of these assays.
SMILES,D3 ag,D1 PAM,D1 antag,D3 antag,D1 agonist
COc1cccc(-c2nc(NCc3ccccc3)c3ccccc3n2)c1O,–,–,–,–,–
COc1cccc(N2CCN(C(=O)c3cnn(-c4ccc(C)cc4C)c3C3CCN(C(=O)OC(C)(C)C)CC3)CC2)c1,–,–,–,·,–
CC(C)(C)c1ccc(-c2nc(SCCCOc3ccccc3)n3[nH]c(=O)cc3n2)cc1,–,–,–,·,–
O=c1[nH]c(=O)n(Cc2ccco2)c2c1C(C(F)(F)F)(C(F)(F)F)N=C(c1ccc(F)cc1)N2,56,–,·,–,37
C#CCn1c(C2CC(=O)N(c3ccc(OC)cc3)C2)nc2ccccc21 (stereo not drawn),–,–,–,·,–
O=C(Nc1cccc(Cl)c1)c1ccc(NCCCN2CCOCC2)c([N+](=O)[O-])c1,–,–,–,-89,–
CC1CCCC(NCC(O)COC(c2ccc(F)cc2)c2ccc(F)cc2)C1C (stereo not drawn),–,–,–,–,63
COc1ccc(CN2CCCCCC2)c(C)c1C,–,–,–,-75.2,–
O=C(COc1ccccc1C(=O)NCc1ccccc1)Nc1ccccc1,–,–,-35,–,–
CCCN(C(=O)c1cc2c(=O)oc3ccccc3c2s1)c1ccc(CC)cc1,–,–,–,·,–
COc1cc(/C=C2\SC(=Nc3ccccc3)N(CCc3c[nH]c4ccccc34)C2=O)ccc1OC(C)C(=O)O (stereo not drawn),–,–,–,–,–
Cc1cc(/C=C2\SC(=S)NC2=O)c(C)[nH]1,–,–,–,–,32.7
CCOC(=O)c1cnc2c(Cl)cc(Cl)cc2c1Nc1ccccc1OC,–,–,–,·,–
O=C(Cc1nc2ccccc2[nH]c1=O)c1ccccc1,–,–,–,–,52
CCOC(=O)c1cc(-c2ccccc2)n(CCCC(=O)Nc2ccccc2C)c1C,–,–,–,·,–
CCN(CC(=O)Nc1sc2c(c1C#N)CCC(C)C2)CC(=O)NC1CCS(=O)(=O)C1 (stereo not drawn),–,–,-59.6,–,–
O=C(O)c1ccc(C(S(=O)(=O)c2ccccc2)S(=O)(=O)c2ccccc2)cc1,–,·,·,–,·
Cn1cnc(S(=O)(=O)N2CCCC(C(=O)NCc3ccc(F)cc3)C2)c1 (stereo not drawn),–,–,–,·,–
COc1ccc(NC(=S)NC2CCN(Cc3ccccc3)CC2)cc1OC,–,–,–,–,–
CCC(=O)N1CCc2cc(S(=O)(=O)NC(C(=O)NCc3ccccc3)C(C)C)ccc21 (stereo not drawn),–,–,–,-77,–
COc1cccc2sc(Nc3nnc(-c4ccccc4Cl)o3)nc12,–,–,–,–,43
CCOC(=O)c1ccc(N2C(=O)c3n[nH]c(-c4cccs4)c3C2c2cccc(O)c2)cc1 (stereo not drawn),–,–,–,·,–
CN1CCN(CCCNC(=O)Cn2c(-c3cccs3)cc3cc(Cl)ccc32)CC1,–,–,–,·,–
CC1=C(c2ccc(C(C)C)cc2)S(=O)(=O)NC1=NCc1ccccc1C,–,–,–,·,–
CC1CCCC(C)N1c1nnc(NC(=O)c2cc(-c3ccc(Br)cc3)on2)s1 (stereo not drawn),–,–,–,–,–
SMILES,D3 ag,D1 PAM,D1 antag,D3 antag,D1 agonist
COc1ccc(CCNC(=O)CSc2cn(CCNC(=O)c3c(F)cccc3F)c3ccccc23)cc1OC,–,–,–,·,–
Cc1ccc(C)c(CNC(=O)C2CCCCN2S(=O)(=O)c2ccc(F)cc2)c1 (stereo not drawn),–,–,-37,·,44
O=C(O)c1nnn(-c2ccc([N+](=O)[O-])cc2)c1-c1ccccc1,–,–,-42,–,–
CSc1nc(N2CCOCC2)c2c3c(sc2n1)CCC3,–,–,–,-65,–
Oc1cccc(/C=N\Nc2nncc(-c3ccccc3)n2)c1,–,–,-37,–,–
CCOc1ccc(CCNC(=O)CCCn2nc(C)c3sc4ccccc4c3c2=O)cc1OCC,–,–,–,·,–
Cc1c(C)c2ccc(OCC(=O)N3CCN(C(=O)C4COc5ccccc5O4)CC3)cc2oc1=O (stereo not drawn),–,–,–,–,–
COc1ccc(C2=NN(C(=O)CCC(=O)O)C(c3ccc(OC)c(OC)c3)C2)cc1 (stereo not drawn),–,–,–,-50,–
CCOC(=O)c1c(NC(=O)c2cc(OC)c(OC)c(OC)c2)sc2c1CCCC2,–,–,–,·,–
Cc1cccc(-n2c(SCC(=O)Nc3ccccc3C)nc3c(oc4ccccc43)c2=O)c1,–,–,–,·,–
CCN(CC)c1ccc(NC(=O)c2cc(S(=O)(=O)N3CCc4ccccc43)cn2C)c(C)c1,–,–,-34,·,–
O=C1CCC(=O)N1CN(Cc1ccco1)CN1C(=O)CCC1=O,–,–,-77,–,–
Cc1ccccc1C(NC(=O)C1CCN(Cc2ccc(Oc3ccccc3)cc2)CC1)c1ccsc1 (stereo not drawn),–,·,·,-56.3,·
O=C(NC(=S)N1CCCCC1)c1cccnc1,–,–,-34,–,–
N#Cc1cc(S(=O)(=O)c2ccc(Cl)cc2)c(N)[nH]c1=O,–,–,-45.2,–,–
CCCCC(CC)COS(=O)(=O)O (stereo not drawn),–,·,·,·,·
C/C(Cn1cnc([N+](=O)[O-])n1)=N\NC(=O)c1ccccc1,–,–,–,–,–
COc1cc(OC)c2c(-c3ccccc3)cc(=O)oc2c1C(CCN1CCCCC1)c1ccc2c(c1)OCO2 (stereo not drawn),–,–,–,?,–
CCCC[C@]12Cc3ccccc3C(O1)c1c(cc(-c3ccccc3)oc1=O)O2,·,–,–,·,–
Cc1c(Cl)cccc1NC(=O)N1CCC(CN2CCOCC2)CC1,–,–,-71,·,–
C=C[C@@]1(C)CC(=O)[C@]2(O)[C@@]3(C)[C@@H](O)CCC(C)(C)[C@@H]3[C@H](OC(C)=O)[C@H](O)[C@@]2(C)O1,–,·,·,–,·
Cc1nnc(N2C(=O)C(O)=C(C(=O)c3ccco3)C2c2ccc(C(C)(C)C)cc2)s1 (stereo not drawn),–,–,–,-83,–
Cc1ccc(O)c(NC(=O)c2cc([N+](=O)[O-])ccc2Cl)c1,–,–,-30.2,–,–
Cc1ccc(SCc2cc(=O)[nH]c(Nc3nc(C)c4cccc(C)c4n3)n2)cc1,–,–,–,-84,–
O=C(NCC1CCOCC1)C1Cc2c(-c3ccccc3Oc3ccccc3)ccnc2O1 (stereo not drawn),–,·,·,–,·
CCCCOc1ccc(C(=O)NNC(=O)C2C3C=CC(C3)C2C(=O)O)cc1 (stereo not drawn),–,–,-82,–,–
